Measured values reported in ChEMBL document CHEMBL2218924, “A broad activity screen in support of a chemogenomic map for kinase signalling research and drug discovery” (Biochem J, 2013).

Key:
[1] = molecular target: T1, Ephrin type-A receptor 3 (Homo sapiens) (UniProt P29320); conditions: at 10 µM
T1 sequence (whole entry): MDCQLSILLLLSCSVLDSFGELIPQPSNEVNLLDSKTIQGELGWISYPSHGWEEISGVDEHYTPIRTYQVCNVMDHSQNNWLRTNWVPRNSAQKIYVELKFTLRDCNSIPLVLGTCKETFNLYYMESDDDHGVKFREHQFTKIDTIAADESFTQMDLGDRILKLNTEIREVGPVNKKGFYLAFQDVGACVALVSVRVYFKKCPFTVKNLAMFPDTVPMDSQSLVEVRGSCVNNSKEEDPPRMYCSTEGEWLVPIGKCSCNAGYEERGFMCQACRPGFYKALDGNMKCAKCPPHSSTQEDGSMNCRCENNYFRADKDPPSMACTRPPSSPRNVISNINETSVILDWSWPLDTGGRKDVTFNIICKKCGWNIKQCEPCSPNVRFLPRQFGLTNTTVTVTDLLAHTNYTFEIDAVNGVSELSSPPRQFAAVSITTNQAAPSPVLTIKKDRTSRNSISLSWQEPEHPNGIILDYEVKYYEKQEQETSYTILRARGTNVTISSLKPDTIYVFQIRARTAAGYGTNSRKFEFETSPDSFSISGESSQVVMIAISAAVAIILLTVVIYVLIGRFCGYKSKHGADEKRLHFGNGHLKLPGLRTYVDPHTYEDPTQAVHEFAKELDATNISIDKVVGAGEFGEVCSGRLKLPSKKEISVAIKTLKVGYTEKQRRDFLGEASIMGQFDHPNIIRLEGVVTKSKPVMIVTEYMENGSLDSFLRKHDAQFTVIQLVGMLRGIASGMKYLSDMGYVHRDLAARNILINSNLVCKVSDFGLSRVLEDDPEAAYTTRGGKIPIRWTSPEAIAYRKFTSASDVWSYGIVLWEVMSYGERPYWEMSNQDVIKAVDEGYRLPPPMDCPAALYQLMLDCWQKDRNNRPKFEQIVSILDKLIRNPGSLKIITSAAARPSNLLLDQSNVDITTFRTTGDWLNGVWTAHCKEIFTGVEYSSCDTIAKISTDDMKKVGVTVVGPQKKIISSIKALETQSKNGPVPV

[2] = molecular target: T2, Ephrin type-A receptor 8 (Homo sapiens) (UniProt P29322); conditions: at 1 µM
T2 sequence (whole entry): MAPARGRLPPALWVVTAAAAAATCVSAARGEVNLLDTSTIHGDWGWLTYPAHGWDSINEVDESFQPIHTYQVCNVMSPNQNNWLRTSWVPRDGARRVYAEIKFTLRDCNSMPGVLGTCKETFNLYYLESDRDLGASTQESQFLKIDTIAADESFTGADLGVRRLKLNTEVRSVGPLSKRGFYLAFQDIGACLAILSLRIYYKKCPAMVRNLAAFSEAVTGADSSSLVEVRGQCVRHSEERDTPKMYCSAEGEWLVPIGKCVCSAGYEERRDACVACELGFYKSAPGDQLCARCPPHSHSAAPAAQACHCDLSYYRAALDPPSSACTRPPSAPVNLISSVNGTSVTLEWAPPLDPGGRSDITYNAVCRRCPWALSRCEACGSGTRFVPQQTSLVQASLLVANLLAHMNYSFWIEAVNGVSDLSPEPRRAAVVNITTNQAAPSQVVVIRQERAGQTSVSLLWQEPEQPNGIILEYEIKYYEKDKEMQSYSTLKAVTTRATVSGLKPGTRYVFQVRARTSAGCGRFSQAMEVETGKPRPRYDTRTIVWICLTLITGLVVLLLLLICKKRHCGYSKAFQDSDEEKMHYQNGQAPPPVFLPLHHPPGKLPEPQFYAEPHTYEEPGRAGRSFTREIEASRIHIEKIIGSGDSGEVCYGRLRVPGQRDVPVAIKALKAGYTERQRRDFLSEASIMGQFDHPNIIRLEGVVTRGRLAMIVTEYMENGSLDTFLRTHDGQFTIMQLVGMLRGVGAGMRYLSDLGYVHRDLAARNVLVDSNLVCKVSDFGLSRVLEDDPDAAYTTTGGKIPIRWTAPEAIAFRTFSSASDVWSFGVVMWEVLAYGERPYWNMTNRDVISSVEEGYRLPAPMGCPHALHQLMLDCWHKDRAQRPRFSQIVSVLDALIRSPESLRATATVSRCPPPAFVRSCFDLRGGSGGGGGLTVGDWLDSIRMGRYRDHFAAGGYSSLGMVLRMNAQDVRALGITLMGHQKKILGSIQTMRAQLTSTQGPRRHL

[3] = molecular target: T2, Ephrin type-A receptor 8 (Homo sapiens); conditions: at 10 µM
[4] = molecular target: T3, Ephrin type-B receptor 3 (Homo sapiens) (UniProt P54753); conditions: at 1 µM
T3 sequence (whole entry): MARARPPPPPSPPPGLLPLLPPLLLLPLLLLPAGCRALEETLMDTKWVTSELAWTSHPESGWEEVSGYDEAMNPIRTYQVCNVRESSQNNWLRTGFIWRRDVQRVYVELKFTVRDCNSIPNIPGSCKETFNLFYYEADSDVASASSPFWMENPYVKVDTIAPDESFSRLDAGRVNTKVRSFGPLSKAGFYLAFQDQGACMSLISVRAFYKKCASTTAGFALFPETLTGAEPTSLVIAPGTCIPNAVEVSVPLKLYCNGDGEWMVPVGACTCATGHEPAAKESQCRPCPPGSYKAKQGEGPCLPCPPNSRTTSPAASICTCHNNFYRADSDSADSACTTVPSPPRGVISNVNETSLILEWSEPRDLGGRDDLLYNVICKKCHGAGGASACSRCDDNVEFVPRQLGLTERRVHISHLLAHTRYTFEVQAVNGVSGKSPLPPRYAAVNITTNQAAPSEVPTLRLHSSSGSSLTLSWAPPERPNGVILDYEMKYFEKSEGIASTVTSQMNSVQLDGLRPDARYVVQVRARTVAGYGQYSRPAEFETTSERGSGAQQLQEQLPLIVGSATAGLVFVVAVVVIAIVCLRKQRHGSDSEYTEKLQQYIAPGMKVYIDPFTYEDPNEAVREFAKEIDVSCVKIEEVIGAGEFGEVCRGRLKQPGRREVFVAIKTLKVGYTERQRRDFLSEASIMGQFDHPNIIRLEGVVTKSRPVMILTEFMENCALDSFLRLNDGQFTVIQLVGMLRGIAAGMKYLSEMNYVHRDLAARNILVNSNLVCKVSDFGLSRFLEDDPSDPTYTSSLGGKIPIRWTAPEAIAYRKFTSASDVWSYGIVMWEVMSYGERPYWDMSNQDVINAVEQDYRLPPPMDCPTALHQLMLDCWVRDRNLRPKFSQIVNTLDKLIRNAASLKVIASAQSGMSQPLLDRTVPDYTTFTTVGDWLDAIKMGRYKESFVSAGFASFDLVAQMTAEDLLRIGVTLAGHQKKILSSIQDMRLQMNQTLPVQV

[5] = molecular target: T3, Ephrin type-B receptor 3 (Homo sapiens); conditions: at 10 µM
[6] = molecular target: T4, Ephrin type-B receptor 4 (Homo sapiens) (UniProt P54760); conditions: at 1 µM
T4 sequence (whole entry): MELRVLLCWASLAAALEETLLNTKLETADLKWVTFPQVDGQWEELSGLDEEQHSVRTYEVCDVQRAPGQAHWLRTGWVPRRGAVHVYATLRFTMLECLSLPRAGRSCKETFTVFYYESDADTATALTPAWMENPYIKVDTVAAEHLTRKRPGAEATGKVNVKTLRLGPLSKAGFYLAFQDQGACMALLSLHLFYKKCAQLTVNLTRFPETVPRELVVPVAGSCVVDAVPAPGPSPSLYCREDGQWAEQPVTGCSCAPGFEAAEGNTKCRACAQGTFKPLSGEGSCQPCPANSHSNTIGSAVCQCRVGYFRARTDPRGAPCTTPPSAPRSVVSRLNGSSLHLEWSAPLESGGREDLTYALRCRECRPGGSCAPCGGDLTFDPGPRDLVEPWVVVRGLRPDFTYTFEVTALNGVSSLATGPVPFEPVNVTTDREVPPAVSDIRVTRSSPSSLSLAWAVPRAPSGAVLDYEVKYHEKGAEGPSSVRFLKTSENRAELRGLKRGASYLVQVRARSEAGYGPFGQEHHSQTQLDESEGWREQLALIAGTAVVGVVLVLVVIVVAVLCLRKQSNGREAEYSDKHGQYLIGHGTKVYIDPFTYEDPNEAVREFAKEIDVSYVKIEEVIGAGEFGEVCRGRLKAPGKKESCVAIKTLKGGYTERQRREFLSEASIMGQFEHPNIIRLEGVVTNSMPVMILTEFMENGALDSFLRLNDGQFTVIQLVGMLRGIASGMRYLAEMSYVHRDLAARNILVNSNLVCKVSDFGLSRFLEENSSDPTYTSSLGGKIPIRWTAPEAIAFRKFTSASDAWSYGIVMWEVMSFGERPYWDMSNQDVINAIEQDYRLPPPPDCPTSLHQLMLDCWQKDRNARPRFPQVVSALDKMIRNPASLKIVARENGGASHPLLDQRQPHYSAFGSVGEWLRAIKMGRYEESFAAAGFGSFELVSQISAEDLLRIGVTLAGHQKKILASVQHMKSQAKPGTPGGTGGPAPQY

[7] = molecular target: T4, Ephrin type-B receptor 4 (Homo sapiens); conditions: at 10 µM
[8] = molecular target: Ephrin type-A receptor 4 (Homo sapiens) (UniProt P54764); conditions: at 10 µM
[9] = molecular target: Ephrin type-A receptor 5 (Homo sapiens) (UniProt P54756); conditions: at 1 µM
[10] = molecular target: Ephrin type-A receptor 5 (Homo sapiens) (UniProt P54756); conditions: at 10 µM
[11] = molecular target: Receptor tyrosine-protein kinase erbB-4 (Homo sapiens) (UniProt Q15303); conditions: at 10 µM
Receptor tyrosine-protein kinase erbB-4 (Homo sapiens), sequence (Q15303 whole entry): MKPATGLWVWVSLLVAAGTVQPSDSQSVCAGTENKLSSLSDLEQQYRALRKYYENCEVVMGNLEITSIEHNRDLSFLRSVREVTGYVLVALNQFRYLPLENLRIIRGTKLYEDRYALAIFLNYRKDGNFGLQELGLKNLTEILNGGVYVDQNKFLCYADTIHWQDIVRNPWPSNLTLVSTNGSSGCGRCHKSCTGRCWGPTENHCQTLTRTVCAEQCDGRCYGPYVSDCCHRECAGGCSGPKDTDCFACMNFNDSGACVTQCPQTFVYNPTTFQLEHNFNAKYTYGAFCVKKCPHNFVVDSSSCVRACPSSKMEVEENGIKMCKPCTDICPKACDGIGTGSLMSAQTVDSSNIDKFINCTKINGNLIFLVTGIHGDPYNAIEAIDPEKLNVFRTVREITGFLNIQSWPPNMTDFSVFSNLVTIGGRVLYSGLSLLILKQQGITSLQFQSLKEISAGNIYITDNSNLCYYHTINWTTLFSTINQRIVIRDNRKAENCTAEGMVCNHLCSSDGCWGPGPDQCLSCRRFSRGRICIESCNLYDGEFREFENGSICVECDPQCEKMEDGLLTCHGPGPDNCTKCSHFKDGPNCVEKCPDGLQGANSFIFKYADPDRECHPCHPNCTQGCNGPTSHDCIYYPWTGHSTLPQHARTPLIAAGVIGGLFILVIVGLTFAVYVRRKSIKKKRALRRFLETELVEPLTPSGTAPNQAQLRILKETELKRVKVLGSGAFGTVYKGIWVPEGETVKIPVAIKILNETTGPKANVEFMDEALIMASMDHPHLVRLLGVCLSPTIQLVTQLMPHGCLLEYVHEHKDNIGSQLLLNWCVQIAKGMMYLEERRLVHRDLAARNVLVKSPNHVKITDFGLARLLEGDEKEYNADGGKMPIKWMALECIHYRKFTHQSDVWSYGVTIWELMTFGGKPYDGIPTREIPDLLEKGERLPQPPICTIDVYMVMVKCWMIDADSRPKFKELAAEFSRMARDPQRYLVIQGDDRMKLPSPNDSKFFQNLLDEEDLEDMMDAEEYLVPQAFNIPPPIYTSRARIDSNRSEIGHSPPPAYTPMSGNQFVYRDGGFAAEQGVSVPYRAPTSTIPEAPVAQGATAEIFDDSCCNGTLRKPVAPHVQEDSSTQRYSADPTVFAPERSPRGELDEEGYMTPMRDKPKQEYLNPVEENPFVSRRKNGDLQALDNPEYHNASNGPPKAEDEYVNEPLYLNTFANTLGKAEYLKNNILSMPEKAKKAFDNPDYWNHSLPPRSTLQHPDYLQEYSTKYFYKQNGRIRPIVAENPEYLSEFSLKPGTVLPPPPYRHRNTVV

Ephrin type-A receptor 5 (Homo sapiens), sequence (P54756 whole entry): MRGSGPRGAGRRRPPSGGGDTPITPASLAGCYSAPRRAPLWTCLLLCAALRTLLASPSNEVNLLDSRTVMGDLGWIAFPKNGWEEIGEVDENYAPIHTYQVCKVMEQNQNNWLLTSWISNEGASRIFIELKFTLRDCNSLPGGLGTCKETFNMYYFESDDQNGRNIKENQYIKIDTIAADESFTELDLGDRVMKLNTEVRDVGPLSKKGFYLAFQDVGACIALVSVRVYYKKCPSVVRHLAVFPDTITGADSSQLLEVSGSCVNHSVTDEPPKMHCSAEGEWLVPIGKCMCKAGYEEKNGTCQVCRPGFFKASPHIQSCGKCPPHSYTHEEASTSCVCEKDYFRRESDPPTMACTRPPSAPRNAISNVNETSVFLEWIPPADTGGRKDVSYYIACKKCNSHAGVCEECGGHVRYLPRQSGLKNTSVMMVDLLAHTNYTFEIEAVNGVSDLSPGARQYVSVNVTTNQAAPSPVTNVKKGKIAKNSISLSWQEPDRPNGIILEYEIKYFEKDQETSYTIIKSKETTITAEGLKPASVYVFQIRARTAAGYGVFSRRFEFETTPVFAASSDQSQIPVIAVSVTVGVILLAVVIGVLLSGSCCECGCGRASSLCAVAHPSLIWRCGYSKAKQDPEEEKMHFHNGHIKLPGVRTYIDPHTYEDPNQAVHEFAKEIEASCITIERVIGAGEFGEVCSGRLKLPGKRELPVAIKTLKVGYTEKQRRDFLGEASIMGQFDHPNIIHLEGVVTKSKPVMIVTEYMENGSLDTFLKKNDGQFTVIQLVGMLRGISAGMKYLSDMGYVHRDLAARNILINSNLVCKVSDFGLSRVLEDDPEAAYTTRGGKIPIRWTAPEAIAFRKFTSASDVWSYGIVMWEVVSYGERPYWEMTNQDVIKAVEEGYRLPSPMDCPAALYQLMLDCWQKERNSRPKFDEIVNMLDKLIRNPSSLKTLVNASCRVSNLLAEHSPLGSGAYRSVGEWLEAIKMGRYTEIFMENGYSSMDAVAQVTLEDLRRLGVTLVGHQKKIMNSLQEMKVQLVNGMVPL
Ephrin type-A receptor 4 (Homo sapiens), sequence (P54764 whole entry): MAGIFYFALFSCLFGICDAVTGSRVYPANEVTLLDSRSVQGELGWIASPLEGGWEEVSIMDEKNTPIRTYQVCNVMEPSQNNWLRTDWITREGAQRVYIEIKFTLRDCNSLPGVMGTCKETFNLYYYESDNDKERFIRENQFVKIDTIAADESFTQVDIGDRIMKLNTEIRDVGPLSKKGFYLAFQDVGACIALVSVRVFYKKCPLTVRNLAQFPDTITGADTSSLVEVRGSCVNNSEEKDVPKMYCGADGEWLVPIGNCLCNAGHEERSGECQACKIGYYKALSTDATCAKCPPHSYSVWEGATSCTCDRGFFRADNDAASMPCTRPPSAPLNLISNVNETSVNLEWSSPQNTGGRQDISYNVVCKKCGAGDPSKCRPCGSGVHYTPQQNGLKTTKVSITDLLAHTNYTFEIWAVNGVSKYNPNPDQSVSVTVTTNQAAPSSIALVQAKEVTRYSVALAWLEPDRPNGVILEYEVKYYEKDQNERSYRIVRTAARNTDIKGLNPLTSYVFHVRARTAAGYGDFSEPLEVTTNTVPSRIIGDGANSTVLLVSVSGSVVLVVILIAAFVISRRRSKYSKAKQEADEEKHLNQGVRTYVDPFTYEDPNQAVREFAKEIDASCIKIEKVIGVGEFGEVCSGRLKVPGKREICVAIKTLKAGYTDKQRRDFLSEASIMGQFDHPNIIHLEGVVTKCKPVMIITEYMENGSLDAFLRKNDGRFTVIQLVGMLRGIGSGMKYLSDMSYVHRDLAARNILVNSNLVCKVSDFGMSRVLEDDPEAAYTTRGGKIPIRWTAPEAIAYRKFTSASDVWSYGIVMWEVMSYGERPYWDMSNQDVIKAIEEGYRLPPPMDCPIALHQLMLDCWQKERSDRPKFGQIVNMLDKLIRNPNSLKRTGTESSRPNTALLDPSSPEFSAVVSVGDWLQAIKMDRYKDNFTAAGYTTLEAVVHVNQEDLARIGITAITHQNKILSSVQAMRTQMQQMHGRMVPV

Row | SMILES | residual activity [1] [%] | residual activity [2] [%] | residual activity [3] [%] | residual activity [4] | residual activity [5] [%] | residual activity [6] [%] | residual activity [7] [%] | residual activity [8] [%] | residual activity [9] [%] | residual activity [10] [%] | residual activity [11] [%]
1 | O=C1NC(=O)C(c2cn(CCCO)c3ncccc23)=C1c1cnccn1 | 92 | 99 | 94 | 94% (inactive) | 99 | 92 | 98 | – | – | – | –
2 | Nc1nccc(-c2c(-c3ccc(F)cc3)ncn2C2CCNCC2)n1 | – | – | 60 | – | – | 77 | 18 | 71 | 113 | 72 | 66
